In assay [1] the test system is RAW-Dual. The assay is described as follows: NF-kB SEAP reporter activity, fold change vs agonist alone; higher = enhanced NF-kB activity. In a few lines: (§1)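 Library stock was pin-tooled at 50 nL into 384-well plates of RAW-Dual macrophages (50,000 cells/well, DMEM), followed 1 h later by a PRR agonist, and the cells were kept at 37 °C, 5% CO2. Supernatant collected after 20 hours was read for IRF by QuantiLuc luminescence and for NF-κB by QuantiBlue absorbance at 620 nm. Reporter activity is fold change over agonist-alone wells, and a well counted as cytotoxic when its IncuCyte confluency was below 70% of agonist controls in both mask sets.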

The subject of assay [2] is RAW-Dual. The assay is described as follows: NF-kB SEAP reporter activity, fold change vs agonist alone; cytotoxicity flag (confluency mask): cytotoxic (confluency <70% of control); higher = enhanced NF-kB activity. In a few lines:
as §1

Assay [3] deals with RAW-Dual. Description: NF-kB SEAP reporter activity, fold change vs agonist alone; cytotoxicity flag (confluency mask): not cytotoxic; higher = enhanced NF-kB activity. The gist of the method: as §1
Where [4] appears, read: library stock concentration (final ~1000-fold dilution): 10 mM, cytotoxicity flag (confluency mask): not cytotoxic, agonist: Imiquimod (TLR7) […].
[5] abbreviates: library stock concentration (final ~1000-fold dilution): 10 mM, cytotoxicity flag (confluency mask): not cytotoxic, agonist: MPLA (TLR4) […].
Setting [6] is: agonist: ODN 1826 (TLR9) 0.5 ug/mL.
The mark [7] stands for this setting: agonist: Pam2CSK4 (TLR2/6) 0.1 ug/mL.
[8] abbreviates: agonist: Pam3CSK4 (TLR2/1) 0.1 ug/mL.
Setting [9] is: library stock concentration (final ~1000-fold dilution): 10 mM, cytotoxicity flag (confluency mask): cytotoxic (confluency <70% of control), agonist: Imiquimod (TLR7) […].
Setting [10] is: library stock concentration (final ~1000-fold dilution): 10 mM, cytotoxicity flag (confluency mask): cytotoxic (confluency <70% of control), agonist: MPLA (TLR4) […].

Molecules are shown by their SMILES. ± gives the standard deviation of the averaged measurements. Whole data set: some 2,900 compounds, median “NF-kB SEAP reporter activity, fold change vs agonist alone” near 0.99, cut for the highest 2% near 2.6. Shown is part of a subset that was picked to be rich in the highest values.

On to `CCC1(O)CC2CN(CCc3c([nH]c4ccccc34)C(C(=O)OC)(c3cc4c(cc3OC)N(C=O)C3C(O)(C(=O)OC)C(OC(C)=O)C5(CC)C=CCN6CCC43C65)C2)C1.O=S(=O)(O)O` (stereo unspecified), for which the “NF-kB SEAP reporter activity” value with RAW-Dual [1] (setting [4]) is 2.54; with RAW-Dual [1] (setting [5]), 2.37.
For `CCC1=CC2CN(C1)Cc1c([nH]c3ccccc13)C(C(=O)OC)(c1cc3c(cc1OC)N(C)C1C(O)(C(=O)OC)C(OC(C)=O)C4(CC)C=CCN5CCC31C54)C2` (stereo unspecified) (library stock concentration (final ~1000-fold dilution): 10 mM), the “NF-kB SEAP reporter activity” value is 5.34 in the assay with RAW-Dual [2] (agonist: LPS (TLR4) 0.1 ug/mL), 0.35 with RAW-Dual [2] (setting [6]), 1.78 in the assay on RAW-Dual [2] (setting [7]) and 1.95 with RAW-Dual [2] (setting [8]).
Regarding `CCC1(O)CC2CN(CCc3c([nH]c4ccccc34)C(C(=O)OC)(c3cc4c(cc3OC)N(C)C3C(O)(C(=O)OC)C(OC(C)=O)C5(CC)C=CCN6CCC43C65)C2)C1.O=S(=O)(O)O` (stereo unspecified) (library stock concentration (final ~1000-fold dilution): 10 mM), the “NF-kB SEAP reporter activity” value with RAW-Dual [2] (agonist: LPS (TLR4) 0.1 ug/mL) turned out to be 5.91; in the assay on RAW-Dual [2] (setting [6]) it was 2.96; in the assay on RAW-Dual [2] (setting [7]), 1.48; in the assay with RAW-Dual [2] (setting [8]), 1.94.
Consider `CCC1=CC2CN(C1)Cc1c([nH]c3ccccc13)C(C(=O)OC)(c1cc3c(cc1OC)N(C)C1C(O)(C(=O)OC)C(OC(C)=O)C4(CC)C=CCN5CCC31C54)C2` (stereo unspecified), for which the “NF-kB SEAP reporter activity” value in the assay on RAW-Dual [1] (setting [9]) turned out to be 2.47; in the assay with RAW-Dual [1] (setting [10]), 2.6.
As for `C=CC(=O)Nc1cc(Nc2nccc(-c3cn(C)c4ccccc34)n2)c(OC)cc1N(C)CCN(C)C.CS(=O)(=O)O` (library stock concentration (final ~1000-fold dilution): 10 mM), the “NF-kB SEAP reporter activity” value in the assay on RAW-Dual [2] (agonist: LPS (TLR4) 0.1 ug/mL) is 2.39; with RAW-Dual [2] (setting [6]) it was 0.214; in the assay with RAW-Dual [2] (setting [7]), 1.28; with RAW-Dual [2] (setting [8]) it was 0.898.
Regarding `C=CC(=O)Nc1cc(Nc2nccc(-c3cn(C)c4ccccc34)n2)c(OC)cc1N(C)CCN(C)C.CS(=O)(=O)O`, the “NF-kB SEAP reporter activity” value with RAW-Dual [1] (setting [10]) worked out at 1.91.
Consider `O=[N+]([O-])c1ccc(Nc2ccccc2-c2ccccc2)c2nonc12`, for which the “NF-kB SEAP reporter activity” value was 0.973 with RAW-Dual [1] (setting [4]) and 1.33 with RAW-Dual [1] (setting [5]).
As to `O=[N+]([O-])c1ccc(Nc2ccccc2-c2ccccc2)c2nonc12` (library stock concentration (final ~1000-fold dilution): 10 mM), the “NF-kB SEAP reporter activity” value was 2.02 in the assay with RAW-Dual [3] (agonist: LPS (TLR4) 0.1 ug/mL), 1.02 with RAW-Dual [3] (setting [6]), 0.555 in the assay with RAW-Dual [3] (setting [7]) and 0.754 in the assay on RAW-Dual [3] (setting [8]).
`CC(C)(C)C(=O)N1N=CCC1c1ccccc1` (stereo unspecified) (library stock concentration (final ~1000-fold dilution): 10 mM): the “NF-kB SEAP reporter activity” value in the assay on RAW-Dual [3] (agonist: LPS (TLR4) 0.1 ug/mL) is 1.02 ± 0.095; in the assay with RAW-Dual [3] (setting [6]) it was 0.9171 ± 0.0045; in the assay with RAW-Dual [3] (setting [7]), 0.983 ± 0.09; in the assay with RAW-Dual [3] (setting [8]), 1.3 ± 0.015.
On to `CC(C)(C)C(=O)N1N=CCC1c1ccccc1` (stereo unspecified), for which the “NF-kB SEAP reporter activity” value came out at 0.871 ± 0.094 in the assay on RAW-Dual [1] (setting [4]) and 1.025 ± 0.0035 in the assay with RAW-Dual [1] (setting [5]).
As to `O=C(C=Cn1cnc(-c2cc(C(F)(F)F)cc(C(F)(F)F)c2)n1)NNc1cnccn1`, the figures for the “NF-kB SEAP reporter activity” value in the assay on RAW-Dual [1] (setting [4]) and in the assay on RAW-Dual [1] (setting [5]) were 1.41 and 0.523, respectively.
For the molecule `O=C(C=Cn1cnc(-c2cc(C(F)(F)F)cc(C(F)(F)F)c2)n1)NNc1cnccn1` (library stock concentration (final ~1000-fold dilution): 10 mM), the “NF-kB SEAP reporter activity” value in the assay on RAW-Dual [3] (agonist: LPS (TLR4) 0.1 ug/mL) was found to be 0.255; in the assay with RAW-Dual [3] (setting [6]), 0.841; in the assay with RAW-Dual [3] (setting [7]), 0.42; in the assay with RAW-Dual [3] (setting [8]) it was 0.428.
As for `Cc1ccc(NC(=O)c2ccc(CN3CCC(N(C)C)C3)c(C(F)(F)F)c2)cc1Nc1nccc(-c2cncnc2)n1` (stereo unspecified), the figures for the “NF-kB SEAP reporter activity” value in the assay on RAW-Dual [1] (setting [9]) and with RAW-Dual [1] (setting [10]) were 2.42 and 1.36, respectively.
On to `Cc1ccc(NC(=O)c2ccc(CN3CCC(N(C)C)C3)c(C(F)(F)F)c2)cc1Nc1nccc(-c2cncnc2)n1` (stereo unspecified) (library stock concentration (final ~1000-fold dilution): 10 mM), for which the “NF-kB SEAP reporter activity” value is 0.247 in the assay on RAW-Dual [2] (agonist: LPS (TLR4) 0.1 ug/mL), 0.833 in the assay on RAW-Dual [2] (setting [6]), 1.4 in the assay with RAW-Dual [2] (setting [7]) and 1.16 in the assay on RAW-Dual [2] (setting [8]).
On to `Cc1nc(NC(=O)N2CCCC2C(N)=O)sc1-c1ccnc(C(C)(C)C(F)(F)F)c1` (stereo unspecified), for which the “NF-kB SEAP reporter activity” value in the assay on RAW-Dual [1] (setting [4]) came to 1.35; in the assay with RAW-Dual [1] (setting [5]), 1.13.
Consider `Cc1nc(NC(=O)N2CCCC2C(N)=O)sc1-c1ccnc(C(C)(C)C(F)(F)F)c1` (stereo unspecified) (library stock concentration (final ~1000-fold dilution): 10 mM), for which the “NF-kB SEAP reporter activity” value in the assay on RAW-Dual [3] (agonist: LPS (TLR4) 0.1 ug/mL) was 1.65; in the assay on RAW-Dual [3] (setting [6]), 1.78; with RAW-Dual [3] (setting [7]), 1.43; in the assay on RAW-Dual [3] (setting [8]), 1.09.
Take `C=CC(=O)Nc1cccc(C)c1Nc1ncc2cc(-c3c(Cl)c(OC)cc(OC)c3Cl)ccc2n1` (library stock concentration (final ~1000-fold dilution): 2 mM): the “NF-kB SEAP reporter activity” value worked out at 1.04 in the assay on RAW-Dual [3] (agonist: LPS (TLR4) 0.1 ug/mL), 1.08 in the assay on RAW-Dual [3] (setting [6]), 0.531 in the assay on RAW-Dual [3] (setting [7]) and 0.89 with RAW-Dual [3] (setting [8]).
With `C=CC(=O)NC1CCOCC1Nc1ncc2cc(-c3c(Cl)c(OC)cc(OC)c3Cl)ccc2n1` (stereo unspecified), the figures for the “NF-kB SEAP reporter activity” value in the assay with RAW-Dual [1] (setting [4]) and in the assay with RAW-Dual [1] (setting [5]) were 0.68 and 0.869, respectively.
Turning to `C=CC(=O)N1CCN(CCCn2c(=O)c(-c3c(Cl)c(OC)cc(OC)c3Cl)cc3cnc(NC)nc32)CC1`, the figures for the “NF-kB SEAP reporter activity” value in the assay on RAW-Dual [1] (setting [4]) and in the assay on RAW-Dual [1] (setting [5]) were 0.952 and 1.23, respectively.
Take `C=CC(=O)NC1CCOCC1Nc1ncc2cc(-c3c(Cl)c(OC)cc(OC)c3Cl)ccc2n1` (stereo unspecified) (library stock concentration (final ~1000-fold dilution): 10 mM): the “NF-kB SEAP reporter activity” value in the assay on RAW-Dual [3] (agonist: LPS (TLR4) 0.1 ug/mL) is 0.691; with RAW-Dual [3] (setting [6]), 0.827; in the assay with RAW-Dual [3] (setting [7]) it was 0.34; with RAW-Dual [3] (setting [8]), 0.478.
For `C=CC(=O)Nc1cccc(C)c1Nc1ncc2cc(-c3c(Cl)c(OC)cc(OC)c3Cl)ccc2n1`, the “NF-kB SEAP reporter activity” value came out at 1.08 in the assay with RAW-Dual [1] (library stock concentration (final ~1000-fold dilution): 2 mM, cytotoxicity flag (confluency mask): not cytotoxic, agonist: Imiquimod (TLR7) […]) and 1.2 in the assay with RAW-Dual [1] (library stock concentration (final ~1000-fold dilution): 2 mM, cytotoxicity flag (confluency mask): not cytotoxic, agonist: MPLA (TLR4) […]).
`C=CC(=O)N1CCN(CCCn2c(=O)c(-c3c(Cl)c(OC)cc(OC)c3Cl)cc3cnc(NC)nc32)CC1` (library stock concentration (final ~1000-fold dilution): 10 mM): the “NF-kB SEAP reporter activity” value in the assay on RAW-Dual [3] (agonist: LPS (TLR4) 0.1 ug/mL) turned out to be 3.2; with RAW-Dual [3] (setting [6]) it was 1.05; in the assay on RAW-Dual [3] (setting [7]), 0.933; in the assay on RAW-Dual [3] (setting [8]), 1.15.
As for `CC(C)(C)NC(=O)C1CCC2C3CCC4NC(=O)C=CC4(C)C3CCC12C` (stereo unspecified) (library stock concentration (final ~1000-fold dilution): 10 mM), the “NF-kB SEAP reporter activity” value stood at 0.988 in the assay with RAW-Dual [3] (agonist: LPS (TLR4) 0.1 ug/mL), 0.946 with RAW-Dual [3] (setting [6]), 0.943 in the assay with RAW-Dual [3] (setting [7]) and 0.998 with RAW-Dual [3] (setting [8]).
For `CC(C)(C)NC(=O)C1CCC2C3CCC4NC(=O)C=CC4(C)C3CCC12C` (stereo unspecified), the “NF-kB SEAP reporter activity” value in the assay on RAW-Dual [1] (setting [4]) stood at 0.218; in the assay with RAW-Dual [1] (setting [5]), 1.07.
